Here are results for 25 molecules from PubChem BioAssay (Tox21).

Experiment [1] can be described thus: qHTS assay to identify small molecule agonists of the estrogen receptor alpha (ER-alpha) signaling pathway in the presence of an antagonist - cell viability counter screen (AID 1259386).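 Further: cells exposed to compounds for 22 h at 37 °C before the viability read; nearly all actives have a fitted effect of over 30% in size.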 Further: potency means the concentration at half of the fitted maximal effect. Summed up: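 Viability counter screen using VM7Luc4E2 (full-length ER-alpha, four ERE-luciferase). The cells were treated with compounds alongside ICI-182,780 10.0nM for 22hr, and live-cell protease fluorescence was quantified with CellTiter-Fluor.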

Experiment [2] has as its target Progesterone receptor (Homo sapiens) (UniProt P06401). The experiment can be described thus: qHTS assay to identify small molecule agonists of the progesterone receptor (PR) signaling pathway (AID 1346784; calls by dose curve; further: nearly all actives have a fitted effect of over 30% in size; further: potency means the concentration at half of the fitted maximal effect). Summed up: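 Agonist mode, quantitative HTS format in a HEK 293T line expressing a UAS-controlled beta-lactamase reporter; 16 hr compound exposure at 37C in 2% charcoal-stripped FBS, then LiveBLAzer B/G FRET fluorescence.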
For orientation: Quantitative high-throughput screening tests each substance at several concentrations.

For experiment [3] the target is unchanged. The experiment can be described thus: qHTS assay to identify small molecule antagonists of the progesterone receptor (PR) signaling pathway (AID 1346795; active means well fitted inhibition curve with a large enough effect in the signal ratio in the repeat runs, not every such curve was filed as active; the % refers to the signal ratio; further: potency means the concentration at half of the fitted maximal effect). Summed up:
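HEK293T PR-UAS-bla reporter cells in charcoal-stripped serum (2%) received compound after a 6 hr settling period, followed by R5020 agonist at 1 nM final; 16 hr incubation preceded the FRET substrate step and fluorescence measurement.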

A short description of experiment [4]: qHTS assay to identify small molecule antagonists of the progesterone receptor (PR) signaling pathway - cell viability counter screen (AID 1346798). Further: series mostly up to about 92 µM; nearly all actives have a fitted effect of over 50% in size. The procedure, abridged: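 Same-well multiplex: after 16 hr at 37C with compound and R5020 stimulation, HEK293T cells carrying a UAS-bla reporter received LiveBLAzer substrate (2 hr RT), then CellTiter-Glo (30 min RT) for luminescent viability.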

Experiment [5] is described as follows: qHTS assay to identify small molecule antagonists of the TGF-beta/Smad signaling pathway - cell viability counter screen (AID 1346824). Further: nearly all actives have a fitted effect of over 50% in size. The procedure, abridged:
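SBE-bla HEK 293T cells, incubated overnight, then compound plus 0.25 ng/mL TGF-beta1 (stock added) for 5 hr at 37 C. Viability was read in the same wells by CellTiter-Glo luminescence after 30 min at room temperature.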

The nature of experiment [6]: qHTS assay to identify small molecule agonists of the TGF-beta/Smad signaling pathway - cell viability counter screen (AID 1346829). Further: top concentration of the series differs between compounds; nearly all actives have a fitted effect of over 45% in size. Summed up:
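HEK 293T SBE-bla line, 5 hr compound exposure at 37 C, multiplexed CellTiter-Glo viability read by luminescence.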

Experiment [7] in a line: qHTS assay to identify small molecule agonists of the TGF-beta/Smad signaling pathway (AID 1346859; active means well fitted activation curve with a large enough effect in the signal ratio in the repeat runs, not every such curve was filed as active; the % refers to the signal ratio; further: series mostly up to about 77 µM). The procedure, abridged:
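Smad-responsive beta-lactamase reporter cells (HEK 293T) received compounds from DMSO stocks after overnight attachment, were incubated 5 hr, then treated 2 hr with FRET substrate before dual-emission fluorescence measurement (405 nm excitation).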

Experiment [8] is described as follows: qHTS assay to identify small molecule agonists of the progesterone receptor (PR) signaling pathway - cell viability counter screen (AID 1346799; calls by dose curve; further: nearly all actives have a fitted effect of over 45% in size). Summed up: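 Counter screen for cytotoxicity: compound-treated PR-UAS-bla HEK293T cells (16 hr, 37C, 5% CO2) were assayed with CellTiter-Glo, luminescence measured after 30 min at room temperature.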
For experiment [9], the target named is Thyrotropin-releasing hormone receptor (Homo sapiens) (UniProt P34981). The experiment can be described thus: qHTS assay to identify small molecule antagonists of the thyrotropin-releasing hormone receptor (TRHR) signaling pathway (AID 1346877; active means well fitted inhibition curve with a large enough effect in the repeat runs, not every such curve was filed as active; further: series mostly up to about 51 µM). Summed up:
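Following an 18 h incubation at 37 °C and a 2 h calcium dye load, TRHR-HEK293 cells were exposed to compound (5 min, room temperature) and challenged with TRH, 1 nM final.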

Experiment [10] has the same target. The experiment can be described thus: qHTS assay to identify small molecule agonists of the thyrotropin-releasing hormone receptor (TRHR) signaling pathway (AID 1346891; calls by dose curve;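 further: HEK293 cells expressing TRHR with calcium dye readout; series mostly up to about 58 µM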). Summed up: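 Agonist-mode calcium mobilisation screen: TRHR-transfected HEK293 cells cultured overnight (18 h), dye-loaded for 2 h at 37 °C, exposed to compounds, and monitored by fluorescence for 3 min.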

Values joined by “and” are separate entries in the source; they are usually repeats but may differ in a detail not shown here. Identical values can stand only once. Records with an inconclusive call do not appear. The source holds several records for some structures; these can differ, active in one and inactive in another. Active and inactive are the calls of the source. Unless noted, the call rests on the fitted dose curve; in most records, active means well fitted curve in the direction sought with a large enough effect in the repeat runs; inconclusive means weak or mixed curves; inactive means no such curve, though single readings can be large; an effect the other way counts as inactive or inconclusive.

Chain of Thyrotropin-releasing hormone receptor (Homo sapiens) (P34981 whole entry, looked up): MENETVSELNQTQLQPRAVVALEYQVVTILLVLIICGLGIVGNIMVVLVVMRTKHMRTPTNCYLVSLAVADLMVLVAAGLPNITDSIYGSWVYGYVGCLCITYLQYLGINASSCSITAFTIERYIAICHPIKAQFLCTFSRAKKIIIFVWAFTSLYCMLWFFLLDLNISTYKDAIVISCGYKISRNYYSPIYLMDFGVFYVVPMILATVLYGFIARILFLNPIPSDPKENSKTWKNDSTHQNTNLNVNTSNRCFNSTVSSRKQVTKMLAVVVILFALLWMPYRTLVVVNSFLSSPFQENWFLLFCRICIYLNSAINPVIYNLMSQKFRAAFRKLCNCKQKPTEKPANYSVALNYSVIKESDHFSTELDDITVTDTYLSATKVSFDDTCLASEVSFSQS
Chain of Progesterone receptor (Homo sapiens) (P06401 whole entry, looked up): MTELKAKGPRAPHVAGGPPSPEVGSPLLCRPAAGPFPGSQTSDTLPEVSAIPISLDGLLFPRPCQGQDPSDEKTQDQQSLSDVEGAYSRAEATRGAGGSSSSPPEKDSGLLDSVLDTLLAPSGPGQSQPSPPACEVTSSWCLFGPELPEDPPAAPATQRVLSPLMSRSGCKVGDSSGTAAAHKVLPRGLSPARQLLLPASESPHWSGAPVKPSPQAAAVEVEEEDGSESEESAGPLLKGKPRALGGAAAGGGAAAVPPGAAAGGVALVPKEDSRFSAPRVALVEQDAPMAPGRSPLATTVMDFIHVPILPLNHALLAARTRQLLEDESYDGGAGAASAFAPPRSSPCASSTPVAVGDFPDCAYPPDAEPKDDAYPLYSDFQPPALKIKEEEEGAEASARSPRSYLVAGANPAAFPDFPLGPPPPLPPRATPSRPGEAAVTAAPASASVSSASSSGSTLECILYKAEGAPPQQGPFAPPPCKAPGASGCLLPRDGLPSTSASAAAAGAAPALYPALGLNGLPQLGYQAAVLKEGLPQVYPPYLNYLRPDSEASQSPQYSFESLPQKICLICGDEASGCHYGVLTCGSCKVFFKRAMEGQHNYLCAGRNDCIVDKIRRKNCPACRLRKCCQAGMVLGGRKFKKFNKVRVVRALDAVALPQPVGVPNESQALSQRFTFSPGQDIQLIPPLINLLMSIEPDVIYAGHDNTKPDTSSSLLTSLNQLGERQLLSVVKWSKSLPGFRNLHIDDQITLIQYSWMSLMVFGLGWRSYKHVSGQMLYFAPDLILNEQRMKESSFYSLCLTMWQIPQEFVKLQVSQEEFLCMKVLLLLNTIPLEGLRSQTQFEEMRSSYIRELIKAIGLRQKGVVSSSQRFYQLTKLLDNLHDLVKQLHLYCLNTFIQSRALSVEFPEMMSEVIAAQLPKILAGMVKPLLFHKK

Regarding `CCc1ccc(O)cc1`, the Potency entry in [1], in experiment [2], in experiment [3], in [4], in [5] and in experiment [6] was “inactive” throughout. Moreover, in [7], the molecule was called inactive.
In the case of `CCc1ccccc1O`, the Potency result in experiment [1], in [2], in [3], in [4], in experiment [8] and in experiment [5] was “inactive” throughout. Also, the Potency result in [6] and in [10] was “inactive” in each case. Besides, the outcome in experiment [7] and in [9] was inactive.
With `C=CC(=O)OCCCCCCCC(C)C`, the Potency result in experiment [1], in experiment [2], in [3], in experiment [4], in experiment [8] and in experiment [5] was “inactive” in each case. Further, the Potency entry in [6] and in [10] was “inactive” in each case. Also, the result in experiment [7] and in experiment [9] was inactive.
For the molecule `CC(C)(CO)COC(=O)C(C)(C)CO`, the Potency entry in experiment [1], in experiment [2], in experiment [3], in experiment [4], in experiment [8] and in experiment [5] was “inactive” throughout. Besides, the Potency result in experiment [6] and in [10] was “inactive” each time. Besides, the molecule was classed as inactive in experiment [7] and in experiment [9].
As to `CC(=O)Nc1ccc(C(=O)O)cc1`, the Potency result in experiment [1], in experiment [2], in experiment [3], in experiment [4], in experiment [8] and in experiment [5] was “inactive” in each case. In addition, the Potency entry in experiment [6] and in experiment [10] was “inactive” each time. Moreover, the molecule was classed as inactive in [7] and in experiment [9].
For the molecule `Cc1cc(O)cc(C)c1Cl`, the Potency entry in experiment [1], in experiment [2], in experiment [3], in experiment [4], in experiment [8] and in experiment [5] was “inactive” throughout. Moreover, the Potency result in experiment [6] and in experiment [10] was “inactive” each time. In addition, the molecule was classed as inactive in experiment [7] and in [9].
Take `NS(=O)(=O)c1cc2c(cc1Cl)NC=NS2(=O)=O`: the Potency result in experiment [1], in experiment [2], in [3], in [4], in experiment [8] and in experiment [5] was “inactive” throughout. Also, the Potency entry in experiment [6] and in [10] was “inactive” throughout. Moreover, the molecule was called inactive in experiment [7] and in experiment [9].
Take `Cc1ccc(C(=O)O)o1`: the Potency entry in experiment [1], in experiment [2], in experiment [3], in experiment [4], in experiment [5] and in experiment [6] was “inactive” in each case. Further, the molecule was classed as inactive in experiment [7].
`CC[Si](OC(C)=O)(OC(C)=O)OC(C)=O`: the Potency entry in [1], in experiment [2], in experiment [3], in [4], in experiment [8] and in [5] was “inactive” each time. The Potency result in [6] and in [10] was “inactive” each time. For the same molecule, the molecule was called inactive in experiment [7] and in [9].
`Clc1ccc(Cl)c(Cl)c1Cl`: the Potency result in experiment [1], in experiment [2], in experiment [3], in experiment [4], in experiment [8] and in experiment [5] was “inactive” each time. The Potency entry in experiment [6] and in experiment [10] was “inactive” each time. Besides, the molecule was classed as inactive in experiment [7] and in experiment [9].
For `CCCCC(CC)COC(C)=O` (centres undefined), the Potency result in [1], in experiment [2], in experiment [3], in experiment [4], in experiment [8] and in experiment [5] was “inactive” throughout. The Potency entry in experiment [6] and in [10] was “inactive” in each case. Besides, the molecule was called inactive in experiment [7] and in experiment [9].
Consider `CN(CCOc1ccc(CC2SC(=O)NC2=O)cc1)c1ccccn1` (centres undefined), for which the Potency entry in [1], in experiment [2], in [4], in experiment [5] and in [6] was “inactive” throughout. In experiment [3], the Potency was 48.3 µM (active) and inactive. Moreover, in experiment [7], the molecule was classed as inactive.
As for `CC(C)Cc1ccccc1`, the Potency entry in experiment [1], in [2], in experiment [3], in experiment [4], in experiment [8] and in experiment [5] was “inactive” in each case. Moreover, the Potency entry in [6] and in experiment [10] was “inactive” each time. For the same molecule, the molecule was called inactive in experiment [7] and in experiment [9].
For `O=C1N=C(O)CN1/N=C/c1ccc(-c2ccc([N+](=O)[O-])cc2)o1`, the Potency in experiment [1] was 27.3 µM (active) and 26.6 µM (active). Further, the Potency result in experiment [2], in experiment [3], in experiment [4], in experiment [5] and in [6] was “inactive” throughout.
As to `O=C(Cl)c1c(Cl)c(Cl)c(C(=O)Cl)c(Cl)c1Cl`, the Potency entry in experiment [1], in [2], in experiment [3], in experiment [4], in experiment [5] and in [6] was “inactive” in each case. In addition, in experiment [10], the Potency entry is “inactive”. Besides, the call in experiment [7] and in experiment [9] was inactive.
`Oc1ccc2ccccc2c1N=Nc1ccccc1`: the Potency in experiment [1] was 21.7 µM (active) and 19.3 µM (active); in experiment [3] it was 24.3 µM (active). In addition, the Potency entry in [2], in experiment [4], in [8], in [5], in experiment [6] and in [10] was “inactive” throughout. Also, the molecule was called inactive in experiment [7] and in experiment [9].
On to `Oc1ccc(OCc2ccccc2)cc1`, for which the Potency entry in experiment [1], in experiment [2], in [4], in experiment [8], in experiment [5] and in [6] was “inactive” in each case. Also, the Potency entry in experiment [10] was “inactive”. The Potency in experiment [3] was 18.9 µM (active). Also, the molecule was classed as inactive in experiment [7] and in [9].
Turning to `OCC1CCCO1` (centres undefined), the Potency entry in experiment [1], in [2], in experiment [3], in experiment [4], in experiment [8] and in experiment [5] was “inactive” each time. Also, the Potency result in [6] and in experiment [10] was “inactive” throughout. Further, the molecule was called inactive in experiment [7] and in [9].
Take `O=[N+]([O-])c1cc(N(CCO)CCO)ccc1NCCO`: in [1], the Potency is 34.3 µM (active) and 27.3 µM (active). Further, the Potency entry in [2], in experiment [3], in experiment [4], in experiment [5] and in experiment [6] was “inactive” in each case. Further, the outcome in experiment [7] was inactive.
`CCCCCCCCC`: the Potency entry in experiment [1], in experiment [2], in [3], in experiment [4], in [8] and in [5] was “inactive” throughout. Moreover, the Potency result in experiment [6] and in experiment [10] was “inactive” in each case. Besides, the molecule was classed as inactive in experiment [7] and in [9].
`O=C(O)c1cc(-c2ccccc2)nc2ccccc12`: the Potency entry in experiment [1], in [3], in [4], in [5], in experiment [6] and in experiment [10] was “inactive” in each case. Moreover, the Potency in experiment [2] is 779 nM (active) and inactive. Further, the outcome in experiment [7] and in experiment [9] was inactive.
With `O=C1CCCCC1`, the Potency result in experiment [1], in experiment [2], in experiment [3], in [4], in [8] and in [5] was “inactive” in each case. Moreover, the Potency result in experiment [6] and in [10] was “inactive” throughout. The call in experiment [7] and in experiment [9] was inactive.
As to `COCC(C)O` (centres undefined), the Potency entry in experiment [1], in experiment [2], in [3], in [4], in experiment [8] and in [5] was “inactive” each time. The Potency result in [6] and in [10] was “inactive” throughout. Also, the result in experiment [7] and in [9] was inactive.
For the molecule `CCCCCC/C=C/CCCCCCCC(=O)O`, the Potency result in experiment [1], in [2], in experiment [3], in [4], in [8] and in experiment [5] was “inactive” in each case. In addition, the Potency entry in experiment [6] and in experiment [10] was “inactive” in each case. The outcome in [7] and in experiment [9] was inactive.
Regarding `C[C@@H](O)[C@H]1C(=O)N2C(C(=O)O)=C(S[C@@H]3CN[C@H](C(=O)N(C)C)C3)[C@H](C)[C@H]12`, the Potency result in experiment [1], in experiment [2], in [3], in experiment [4], in experiment [5] and in experiment [6] was “inactive” throughout. Moreover, the molecule was called inactive in [7].
